# The full list was thinned out, with hits kept by preference.
# D1 mod – allosterically modulates the human D1 dopamine receptor | P21728 | HEK293 D1, CRE-luciferase, dopamine EC30 potentiation; actives deviate in either direction | B-score at 10 µM | 5.9% of 58,000 active | AID 641;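 active = luminescence count or its row- and column-corrected plate score outside the 99.7% band of the plate's sample wells, on either side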
# hDAT+cocaine – changed human dopamine transporter uptake under cocaine IC80 | Q01959 | LLC-PK1 hDAT cells, [14C]-dopamine uptake with cocaine IC80; actives deviate in either direction | B-score at 10 µM | 1.3% of 110,000 active;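 active = Z score or B-score, a plate-position-corrected score, falls beyond the plate's 99.7% confidence bounds, in either direction; inactive = both scores lie inside the 99.7% bounds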
# Target sequence (Q01959 whole entry, looked up): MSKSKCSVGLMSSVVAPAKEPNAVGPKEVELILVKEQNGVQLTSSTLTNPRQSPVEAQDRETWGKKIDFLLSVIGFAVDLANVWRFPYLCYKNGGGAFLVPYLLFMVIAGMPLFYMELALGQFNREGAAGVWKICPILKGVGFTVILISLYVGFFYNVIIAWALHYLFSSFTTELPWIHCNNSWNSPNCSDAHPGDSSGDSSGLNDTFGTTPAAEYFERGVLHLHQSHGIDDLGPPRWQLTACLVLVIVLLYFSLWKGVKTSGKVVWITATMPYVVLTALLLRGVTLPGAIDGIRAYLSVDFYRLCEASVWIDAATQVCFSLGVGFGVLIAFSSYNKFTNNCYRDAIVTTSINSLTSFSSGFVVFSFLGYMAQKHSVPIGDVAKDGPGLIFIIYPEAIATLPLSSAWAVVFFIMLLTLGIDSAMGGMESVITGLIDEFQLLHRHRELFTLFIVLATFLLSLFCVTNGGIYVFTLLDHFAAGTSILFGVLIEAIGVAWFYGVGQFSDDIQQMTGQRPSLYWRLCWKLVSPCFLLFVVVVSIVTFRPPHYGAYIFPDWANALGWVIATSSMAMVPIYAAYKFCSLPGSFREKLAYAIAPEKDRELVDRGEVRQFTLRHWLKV
# BAP1 block – blocks human BAP1 ubiquitin-AMC hydrolysis | recombinant BAP1, Ub-AMC hydrolysis fluorescence kinetic; hits give low values | calls only at 20 µM | 0.48% of 72,000 active | AID 436;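 active = activity remaining at or below 50% of control, provided the compound also passes the data quality filters; inactive = the rest, including low values that fail the filters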
# Hits are given with their value; i = inactive; nt = not tested or not shown.
SMILES,D1 mod,hDAT+cocaine,BAP1 block
CCOc1ccc(/C=N/n2c(SC)nnc2-c2ccccc2)cc1OCC,nt,3.3,nt
COc1ccccc1C1NC(=O)C(=O)/C1=C(/O)c1ccc(Br)cc1 (stereo not drawn),nt,nt,i
CC(=O)Oc1cc2oc(=O)c3c(c2cc1Cl)CCC3,i,5.64,nt
O=C(CCCn1c(=S)[nH]c2cc3c(cc2c1=O)OCO3)N1CCN(c2ccccc2F)CC1,i,i,i
CCc1nnc(NC(=O)c2ccc(OC)cc2OC)s1,-4.83,i,i
Cc1cc(C)c(-c2csc(NC(=O)c3ccc(S(=O)(=O)N4CCc5ccccc54)cc3)n2)c(C)c1,nt,nt,i
CCOC(=O)c1cnn(-c2ncnc3c2oc2ccccc23)c1N,-3.71,i,i
O=C(Nc1ccc(N2CCOCC2)cc1)c1ccccc1Br,nt,nt,i
C=CCc1ccccc1OCC(O)CN1CCN(c2ccccc2F)CC1 (stereo not drawn),-4.6,i,i
O=C(Nc1ccc2nc(C3CC3)n(Cc3ccc(F)cc3)c(=O)c2c1)c1ccco1,i,i,i
c1ccc(OCc2nn3c(-c4ccccn4)nnc3s2)cc1,nt,-9.39,nt
Cc1cc2cc(C(c3nnnn3Cc3ccco3)N3CCc4ccccc4C3)c(=O)[nH]c2cc1C (stereo not drawn),i,3.87,i
CCOC(=O)C(O)(CC(=O)c1ccc(OC)cc1)C(F)(F)F (stereo not drawn),nt,-8.8,nt
CCCCNC(=O)NC1(C(F)(F)F)Oc2ccccc2O1,nt,-1.9,nt
C(=Cc1ccccc1)CN1CCN(C2c3ccccc3-c3ccccc32)CC1,nt,nt,i
Cc1cc(NC(=O)CSc2nc3c([nH]c4ccccc43)c(=O)n2-c2cccc(C(F)(F)F)c2)no1,i,i,nt
O=C(CSc1ncnc2sc3c(c12)CCCC3)Nc1ccccc1Cl,nt,nt,i
COc1ccc(-n2nc3ccc(NC(=O)COc4ccc(Br)cc4)cc3n2)cc1,nt,nt,i
Cc1ccc(OC(=O)c2cccc(C(=O)Oc3ccc(C)cn3)n2)nc1,i,-8.02,nt
Cc1occc1-c1nnc(SCC(=O)NCCc2ccccc2)n1C(C)c1ccccc1 (stereo not drawn),nt,2.71,i
CC(Cl)=CCSc1nc2c(c(=O)[nH]c(=O)n2C)n1Cc1cccc(Br)c1,nt,nt,i
COc1cccc(OC)c1OCC(O)CN1CCN(c2ccccc2F)CC1 (stereo not drawn),nt,nt,i
CN(Cc1ccccc1)c1nc2c(c(=O)[nH]c(=O)n2C)n1CCCSc1ncccn1,nt,i,i
CCOC(=O)c1c(NC(=O)CSc2nnnn2C)sc(C)c1C,i,i,i
COc1cc(CNCCO)cc(Br)c1OCc1cccs1,nt,i,nt
SMILES,D1 mod,hDAT+cocaine,BAP1 block
CCOC(=O)c1c(C)[nH]c2c1cc(O)c1ccccc12,nt,i,nt
CCc1nnc(NC(=O)c2cc3ccccc3oc2=O)s1,i,-8.92,i
COc1ccc(-c2nnc(SCC(=O)N3CCCC3)o2)cc1OC,i,i,i
CSc1nnc2c3c4c(sc3c(=O)n(-c3ccccc3)n12)CC(C)(C)OC4,5.87,i,i
CCS(=O)(=O)Nc1ccc(I)cc1,nt,nt,i
O=c1[nH]c2ccc(S(=O)(=O)Nc3ccc(-c4nnc5n4CCCCC5)cc3)cc2o1,-5,i,i
Clc1ccccc1-c1nc(-c2cccnc2)no1,-1.53,i,i
CCN(CC)c1nc(SCC(=O)O)nc(N(CC)CC)n1,i,i,i
O=C(c1cc(-c2ccc(F)cc2)on1)N1CCCC1,-3.6,nt,i
O=c1cc(CO)oc(CN2CCN(c3cccc(C(F)(F)F)c3)CC2)c1O,nt,i,nt
Cn1c(-c2c(N)n(CCc3ccccc3)c3nc4ccccc4nc23)nc2ccccc21,nt,i,nt
CCOC(=O)C1=C(C)NC(SCC(=O)Nc2cc(C)on2)=C(C#N)C1c1cccs1 (stereo not drawn),-5.28,i,i
CC1CN(Cc2cc(=O)[nH]c(C(C)C)n2)CC(C)O1 (stereo not drawn),nt,i,nt
O=C(c1ccc(Cl)cc1)N1CCN(c2ccc([N+](=O)[O-])c(NCc3ccccc3)c2)CC1,nt,nt,i
COc1ccc(OC)c(NC(=O)c2ccc(Br)o2)c1,nt,nt,i
CCCCCC(=O)NC(NC(=S)N1CCOCC1)C(Cl)(Cl)Cl (stereo not drawn),nt,i,nt
CCCc1ccc(OCCNC(=O)C(C)N2C(=O)c3ccccc3C2=O)cc1 (stereo not drawn),nt,nt,i
CCn1c(SCc2nc3ccccc3s2)nnc1-c1cccs1,i,i,i
COc1ccc(N2CC(C(=O)Nc3ccccc3C(=O)NCc3ccco3)CC2=O)cc1 (stereo not drawn),i,i,i
CCc1ccc(C(=O)N2CCCC2)s1,i,i,i
COc1cc2[nH]c(=S)n(CC3CCCO3)c(=O)c2cc1OC (stereo not drawn),i,i,i
CCOC(=O)C1CCN(C(=O)C2CCN(c3nc4ccc(OC)cc4s3)CC2)CC1,nt,-8.15,nt
C=CCN1C(=O)C(C(c2ccc(Cl)cc2)C2C(=O)NC(=S)N(CC=C)C2=O)C(=O)NC1=S (stereo not drawn),nt,nt,i
Cc1cc(C)cc(OCC(=O)NCCc2nc3ccccc3[nH]2)c1,nt,nt,i
CC(C)(c1ccc(O)cc1)c1ccc(Oc2ccc([N+](=O)[O-])cc2)cc1,nt,nt,i
COc1ccccc1C(=O)NCCNC(=O)c1ccco1,i,i,i
Oc1ccc(Nc2nc(NCC3CCCO3)c3ccccc3n2)cc1 (stereo not drawn),-2.88,i,i
COc1ccc(S(=O)(=O)N2CCCC(C(=O)NC3CCCCC3)C2)cc1 (stereo not drawn),i,i,i

# Screens: PubChem, several laboratories
